PubChem BioAssay
Active and inactive are the calls of the source.

Key:
Albumin (Bos taurus) = Albumin (Bos taurus) (UniProt P02769); experiment: compounds binding labelled BSA control protein – biochemical, small-molecule microarray, Alexa647 label, 635/667 nm fluorescence, artefact control for SMM control protein annotation, profiling panel (AID 1118); details: BSA-A647 binding, fluorescence 635 nm, higher = more signal;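 further: score merges 667 nm emission intensity and signal-to-noise per printed compound spot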
[1] = probe aXIP binding to arrayed compounds – biochemical, NeuroSMM set, 635/667 nm fluorescence, primary screen (AID 1119); details: small-molecule microarray, higher = more signal, called active from +8 up or from −8 down;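 further: probe is the protein aXip251-270 applied at 1 µg/mL to compound-printed slides; binding of probe to printed compounds measured as 667 nm fluorescence plus signal to noise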
[2] = probe aNOTCH3 binding on compound microarray – biochemical, small-molecule microarray, 635/667 nm fluorescence, primary screen (AID 1120); details: higher = more signal;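 further: probe is a biotin-tagged antibody raised against NOTCH3 rather than NOTCH3 protein; score merges spot fluorescence near 667 nm with spot signal to noise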
[3] = probe aNOTCH2 binding on compound microarray – biochemical, small-molecule microarray, 635/667 nm fluorescence, primary screen (AID 1121); details: higher = more signal;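 further: score merges feature fluorescence read at 667 nm with its signal to noise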
[4] = molecular target: Carbonic anhydrase 2 (Homo sapiens) (UniProt P00918); experiment: compounds binding carbonic anhydrase 2 – biochemical, small-molecule microarray, Alexa647-labelled CAII, profiling panel (AID 1122); details: CAII-A647 binding fluorescence, higher = more signal
[5] = COS7 lysate on small-molecule microarray, probe aHis, 635 nm (AID 1123); details: COS7 cell lysate, fluorescence, higher = more signal;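 further: z-score combines 667nm fluorescence intensity with signal-to-noise per printed compound spot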
[6] = probe aLAP1 signal on lysate-treated microarray – cell lysate, small-molecule microarray, COS7 lysate, primary screen (AID 1124); details: probe aLAP1, fluorescence, higher = more signal;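 further: lysate comes from COS7 cells expressing LAP1 and is applied at 0.3 µg/mL; score merges spot fluorescence near 667 nm with signal-to-noise over triplicate slides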
Sam68 (KHDRBS1) = experiment: compounds binding KHDRBS1 protein – biochemical, small-molecule microarray, 635 nm fluorescence, primary screen (AID 1125); details: higher = more signal;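 further: score merges 667 nm channel intensity with signal to noise over triplicate slides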
[7] = test system: Chordin-like protein 2 (CHRDL2); experiment: compounds binding chordin-like 2 – biochemical, small-molecule microarray, 635 nm fluorescence, primary screen (AID 1126); details: fluorescence 635 nm, higher = more signal;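 further: printed compound slides probed with Chrdl2 protein at 4 µg/mL for 1 h at 4 C; score merges 667 nm emission intensity with signal to noise over three replicate slides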
[8] = molecular target: Concanavalin-A (Canavalia ensiformis) (UniProt P02866); experiment: compounds binding concanavalin A lectin – biochemical, small-molecule microarray, Alexa647 label, 635 nm, artefact control for SMM control protein annotation, primary screen (AID 1127); details: ConA-A647 binding fluorescence, higher = more signal;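 further: z combines 667 nm emission intensity with signal-to-noise across three replicate slides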
Concanavalin-A (Canavalia ensiformis), sequence (P02866 whole entry, looked up): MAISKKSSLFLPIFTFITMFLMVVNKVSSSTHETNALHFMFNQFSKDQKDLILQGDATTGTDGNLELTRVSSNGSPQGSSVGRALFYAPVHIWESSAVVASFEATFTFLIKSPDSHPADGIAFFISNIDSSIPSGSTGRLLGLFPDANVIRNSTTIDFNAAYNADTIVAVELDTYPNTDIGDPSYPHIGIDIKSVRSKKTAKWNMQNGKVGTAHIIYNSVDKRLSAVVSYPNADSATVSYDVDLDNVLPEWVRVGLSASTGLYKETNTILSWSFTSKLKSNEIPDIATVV

Albumin (Bos taurus), sequence (P02769 whole entry, looked up): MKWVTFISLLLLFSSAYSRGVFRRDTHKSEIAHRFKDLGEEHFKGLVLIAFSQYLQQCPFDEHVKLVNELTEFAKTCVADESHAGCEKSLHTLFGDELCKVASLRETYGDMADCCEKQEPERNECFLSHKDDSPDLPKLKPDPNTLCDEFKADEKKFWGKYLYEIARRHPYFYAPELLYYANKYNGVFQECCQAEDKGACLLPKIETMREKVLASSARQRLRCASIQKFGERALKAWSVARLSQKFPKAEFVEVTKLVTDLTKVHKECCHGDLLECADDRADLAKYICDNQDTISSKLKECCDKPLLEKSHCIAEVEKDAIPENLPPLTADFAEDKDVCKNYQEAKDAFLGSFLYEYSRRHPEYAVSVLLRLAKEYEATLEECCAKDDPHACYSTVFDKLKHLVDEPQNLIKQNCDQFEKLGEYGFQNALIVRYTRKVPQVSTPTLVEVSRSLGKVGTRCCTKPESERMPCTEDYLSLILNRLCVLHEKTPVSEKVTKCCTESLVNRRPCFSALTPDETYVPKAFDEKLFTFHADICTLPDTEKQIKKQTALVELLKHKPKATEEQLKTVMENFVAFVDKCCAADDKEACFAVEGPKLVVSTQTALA

SMILES	composite z-score (Albumin (Bos taurus))	composite Z-score [1]	composite z-score [2]	composite z-score [3]	composite z-score [4]	composite z-score [5]	composite z-score [6]	composite z-score (Sam68 (KHDRBS1))	composite z-score [7]	composite z-score [8]
O=C1CCCC2OC12C(O)CCc1ccccc1 (stereo not given)	-0.0592	0.319 (inactive)	-0.0581	-0.185	-0.22	-0.324	-0.2	0.17	0.594	0.594
COc1ccc(CCNC(=O)[C@@H]2c3ccccc3C(=O)N(c3ccc(C)cn3)[C@H]2c2ccc(CO)cc2)cc1	0.45	0.378 (inactive)	-0.406	-0.0959	0.77	1.5	0.539	-0.121	-1.76	-1.45
COc1ccc(-c2ccc3c(n2)CCCN3CC(O)CN2CCCc3nc(C)c(C)cc32)cc1 (stereo not given)	0.683	2.43 (inactive)	0.713	-0.0017	0.741	0.975	0.677	1.2	1.18	1.09
C=CC[C@@H]1C=C[C@H](ON=C(C)CCN2CCc3nc(CC)c(CC)cc3C2)[C@@H](CO)O1	0.7	-2.12 (inactive)	0.325	-0.131	0.221	0.226	0.38	0.822	0.971	-0.442
CC(C)CN1CCc2nc(-c3ccccc3)c3c(c2CC1)CO[C@@H](C)C3	-0.249	-0.002 (inactive)	0.154	-0.16	-0.143	-0.258	-0.673	-0.168	0.74	0.0721
O=C1[C@H]2[C@H]3[C@H](O)[C@H](O)CC(=NOCc4ccccc4)[C@@H]3CC[C@H]2C(=O)N1C1CCCCC1	0.0567	-0.718 (inactive)	-0.0903	-0.196	0.539	0.737	-0.785	0.357	-0.142	-0.0593
COCC(=C=CC[C@@H](O)c1ccccc1OCCO)CCO	-0.0934	0.493 (inactive)	0.0596	-0.0811	0.763	0.994	-0.0546	0.567	0.22	-0.192
CCc1cc2c(nc1CC)CCN(CCC(C)=NOC[C@@H](O)COCc1ccco1)C2	-0.576	-0.206 (inactive)	1.03	0.31	0.193	-0.988	0.377	0.226	1.57	0.212
O=C1[C@H]2[C@H]3[C@H](O)[C@H](O)CC(=NO[C@@H]4O[C@H](CO)[C@@H](O)[C@H](O)[C@H]4O)[C@H]3CC[C@H]2C(=O)N1Cc1ccccc1	-0.258	-0.304 (inactive)	0.0145	-0.127	-0.457	0.904	0.0052	1.32	-0.564	0.0723
CC(C)=CCCC(C)=CCON=C1[C@H]2CCn3c(=O)n(Cc4cc5c(cc4Cl)OCO5)c(=O)n3[C@H]2[C@H](O)[C@@H]2O[C@H]12	-0.0415	-0.116 (inactive)	0.204	-0.131	-0.158	-0.605	0.0561	-0.218	1.08	0.598
CC(CCC(=O)OC[C@H]1O[C@H](C#Cc2ccccc2)C=C[C@@H]1Oc1ccc(C)cc1)=NOC[C@@H](O)COCc1ccco1	-0.515	-0.142 (inactive)	-0.781	-0.306	-0.451	-0.128	-0.547	-1.96	-3.83	-3.95
COCC1=C2[C@@H](CCc3ccccc3)OB(O)C[C@@H]2n2c(=O)n(-c3ccccc3)c(=O)n2C1	0.352	-0.532 (inactive)	-0.0204	-0.0649	0.0995	-0.0955	0.0421	-0.0265	0.198	-0.0151
O=C1[C@H]2[C@H]3[C@H](O)[C@H](O)CC(=NOC[C@@H](O)COCc4ccco4)[C@@H]3CC[C@H]2C(=O)N1c1ccc(F)cc1F	-0.126	-0.397 (inactive)	-0.205	-0.14	-0.438	-1.08	0.0425	0.235	1.38	-0.359
O=C1[C@H]2[C@H]3[C@H](O)[C@H](O)CC(=NOCc4ccccc4)[C@H]3CC[C@H]2C(=O)N1C[C@@H]1CCCO1	0.5	0.324 (inactive)	0.132	-0.12	0.432	0.469	0.491	0.232	0.312	0.652
C[C@@H]1CC[C@H]2C(=O)O[C@H](COc3ccc(C(C)(C)C)cc3)CN2[C@H]1c1ccc(Br)cc1	0.673	0.458 (inactive)	-0.0716	0.0776	-0.113	-0.231	0.157	-0.734	0.0828	-0.212
CC1CC/C=C\[C@H]2OC34C=CCN(Cn5nnc6ccccc65)C(=O)[C@H]3N(CCO)C(=O)[C@@H]4C2C(=O)O1 (stereo not given in full)	1.13	1.12 (inactive)	-0.319	-0.15	0.942	2.59	1.06	0.0381	-1.62	-0.903
COc1ccc(O[C@H]2C=C[C@@H](c3ccccc3)O[C@@H]2COC(=O)CCC(C)=NOC(C)CN2CCCCc3nc(C)c(C)cc32)cc1 (stereo not given in full)	-0.485	0.105 (inactive)	-0.0918	-0.179	0.456	0.121	-0.312	-0.433	-0.101	-0.929
COc1ccc(-c2nc3c(c4c2C[C@H](C)OC4)CN(CCC(C)C)CC3)cc1	0.556	0.292 (inactive)	-0.166	-0.0167	0.441	0.455	-0.177	1.23	0.348	0.928
CCCNC(=O)[C@@H]1c2ccccc2C(=O)N(Cc2ccccc2Cl)[C@H]1c1ccc(CO)cc1	0.414	-0.231 (inactive)	-0.0794	-0.0631	0.585	1.86	0.779	1.3	0.36	1.13
O=C(CS)NCCCCCNC(=O)[C@@H]1C[C@@H]2C(=O)N[C@@H](Cc3ccccc3)C(=O)N2[C@@H]1c1ccc(O)cc1	-0.814	0.346 (inactive)	-0.0647	-0.0756	0.674	1.37	0.154	1.3	0.617	0.874
CO[C@@H]1COC(=O)[C@@H]2CCCN2C(=O)[C@@H](C)COC(=O)[C@H](COCc2ccccc2)NC(=O)CC=C[C@H]1C	0.0307	-0.413 (inactive)	-0.059	-0.147	0.12	1.35	-0.0015	0.813	0.611	0.379
C=COC[C@H]1CN2[C@@H](CC[C@@H](C)[C@@H]2c2ccc(Br)cc2)C(=O)O1	0.496	-0.0224 (inactive)	0.0999	0.0877	0.459	0.807	0.446	1.33	0.664	1.03
C=CCN1C(=O)[C@]2(O[C@H](CCn3cc(CCO)nn3)[C@@H]([Si](C)(C)c3ccc(OC)cc3)[C@@H]2C)c2cc(N3CCOC3=O)ccc21	0.617	-0.217 (inactive)	-0.161	-0.104	0.368	1.88	1.21	0.448	-0.34	1.13
[N-]=[N+]=Nc1ccccc1C[C@@]1(C(N)=O)N=C(c2ccc(OCCCO)cc2)O[C@@H]1c1ccccc1	0.841	0.0117 (inactive)	-0.0014	-0.0633	0.723	1.74	0.567	1.05	-1.26	0.704
CO[C@@H]1COC(=O)CC=C[C@@H](C)COC(=O)[C@H](COCc2ccccc2)NC(=O)CC=C[C@H]1C	-1.2	1.13 (inactive)	-0.111	-0.108	-0.788	-0.843	0.864	-0.597	1.48	-2.62
COc1ccc([Si](C)(C)[C@H]2[C@H](CC(=O)N3CCC[C@H]3CO)O[C@@]3(C(=O)N(Cc4cccc(N5C(=O)COc6ccccc65)c4)c4ccccc43)[C@@H]2C)cc1	0.34	0.33 (inactive)	0.0293	-0.0556	0.437	2.38	0.125	1.26	0.959	0.997
C[C@@H]1C=CCC(=O)OC[C@H](C)C(=O)N[C@@H](C)C(=O)OC1	-0.171	0.215 (inactive)	-0.0647	-0.144	-0.385	-0.466	0.369	0.175	0.71	0.155
C#C[C@@H]1Oc2ccccc2S(=O)(=O)N2CCC[C@H]12	-0.13	0.235 (inactive)	-0.063	-0.185	0.256	-1.2	-0.34	-1.29	0.424	-0.512
